# Measured values published in publication PMC6212790, “How bacterial xenogeneic silencer rok distinguishes foreign from self DNA in its resident genome”.
# The full ranking holds about 33,000 sequences; the median of “e-score” is about -0.038, and the highest 2% start at about 0.33. The sample as a whole holds a higher share of the highest values than the screen did.
# Target: T1, GST-Rok-C97-191 (Bacillus subtilis subsp. subtilis str. …, UniProt O34857 97-191)
# T1 sequence: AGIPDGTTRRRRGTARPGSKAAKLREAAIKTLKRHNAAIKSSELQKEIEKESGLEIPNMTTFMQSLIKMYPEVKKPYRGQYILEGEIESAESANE
# Assay: protein binding microarray; Rok is a gene silencer of Bacillus subtilis; high values mean tight binding
# Conditions: protein: recombinant; tags: GST (pTH5325, pDEST15-Magic modified); dsDNA, one strand shown
# How it was run: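 Each has a 25-mer constant primer and a 35-mer variable part from a de Bruijn sequence of order 10, covering every non-palindromic 8-mer at least 32 times (palindromic 16). Preference for each 8-mer is given as a rank-based, unitless enrichment score (E-score). Its range runs from 0.5 (most favored) to −0.5 (most disfavored).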
row,Sequence,binding signal [E-score]
1,AAATCTAC,0.441
2,ATTTTTAA,0.146
3,TATTTCCA,0.228
4,GGTAGTAA,0.396
5,ACATTACT,0.263
6,CTCCCATC,-0.161
7,AAGTAAAG,0.104
8,CAAACTCC,-0.063
9,AATATAGT,0.337
10,CATATGGA,0.0214
11,CAGATAGA,0.16
12,CATTCTAG,0.202
13,AACTATTA,0.444
14,GAACAGAC,-0.0366
15,GTTAGCGA,0.0595
16,ACATATGT,0.4
17,AAGTTGGA,-0.145
18,CAGGAGCA,-0.151
19,CGAAATTA,0.31
20,ACTCTACT,0.273
21,ATACTGCA,0.287
22,GCAGATAC,-0.00726
23,AGTTTGTC,0.0866
24,AAGTAGTA,0.358
25,CGGTCGCA,-0.0742

row,Sequence,binding signal [E-score]
1,CTCGGGAC,-0.0122
2,CTCGAAAC,0.104
3,GATTCTGC,0.0425
4,CGTTCCTA,0.0168
5,AGCAGTCC,-0.0761
6,AAAAACTC,0.113
7,AGGTCCTC,-0.0779
8,GAGCTGCC,0.0253
9,ATGGTCAA,0.137
10,AATCTATA,0.4
11,CATATAAA,0.138
12,AAAACTCC,0.137
13,AGCCGTTA,0.0336
14,ACTACTGC,0.113
15,CAAGGTAA,0.166
16,ATTATTAC,0.387
17,AATACAAA,0.313
18,TAATAGCA,0.276
19,CTTTTTGC,-0.0956
20,ATTAAAAT,0.218
21,AACTAGAC,0.193
22,CTAATATC,0.141
23,ACAAAACG,-0.11
24,TAAATCGA,0.0722
25,ATACTATC,0.359

row,Sequence,binding signal [E-score]
1,ATATAAAT,0.419
2,GTATAGAA,0.278
3,CATATACC,0.222
4,ATGGTACA,0.199
5,GGGTAGCA,-0.148
6,ATACATAT,0.377
7,CTGAAAAG,0.0606
8,GACCTTGC,-0.129
9,ATAAACTA,0.359
10,CGTTTCAG,-0.0327
11,GAGGTAGC,-0.122
12,AAAATGTA,0.316
13,TAACTACA,0.423
14,AAGCTACT,0.195
15,ACTATAGA,0.241
16,AGCGTACC,-0.188
17,GATAGCGA,0.0913
18,CAGCAATA,0.203
19,GGTCGACA,-0.101
20,TAGTAGGA,0.252
21,CAACTATA,0.277
22,CATTATAC,0.177
23,GTTATACA,0.253
24,CTAGTTTC,0.422
25,GTACTACA,0.296

row,Sequence,binding signal [E-score]
1,CTATACTA,0.301
2,CGTAACTC,0.0679
3,CATATGTC,0.00539
4,GGCGAAGA,-0.0389
5,GATCTATA,0.305
6,CACCGGTA,0.0827
7,GTACTGTA,0.219
8,ATGGAAAG,-0.0465
9,GCTATTAC,0.285
10,CTATAGTA,0.371
11,TCTAATAA,0.105
12,AGTAGTCA,0.259
13,AATTTCAG,0.153
14,TACTATAA,0.408
15,ATGTACAT,0.377
16,ACTAAGCA,0.0291
17,CAATAGTA,0.33
18,TATTCCCA,0.217
19,GGAAAAAA,-0.0552
20,TCGATCAA,0.27
21,TAATGTAA,0.357
22,TACCTATA,0.375
23,GATTACCA,0.14
24,CGAACTAC,0.373
25,AATCGTCG,-0.0319

row,Sequence,binding signal [E-score]
1,GGTTATTA,0.0524
2,GGAATCAC,-0.0168
3,CCAGTTTC,-0.105
4,AGATTCGA,0.104
5,GGTAGGTA,0.331
6,ATATCTAA,0.351
7,GTCGGTTA,0.00256
8,ACATAGAC,0.0775
9,AATATACC,0.353
10,TATAGACA,0.00807
11,GCTTTCTA,0.319
12,AATCTATC,0.421
13,AAGCAAGT,-0.0255
14,ATTTTATA,0.385
15,CCAATTAG,-0.111
16,AGGGTCGC,-0.122
17,GAATTTAC,0.282
18,AACATATT,0.24
19,TCTCCGAA,0.161
20,AGGACTAG,-0.0267
21,ACATATGA,0.00179
22,TATGGAGA,0.0429
23,AGATGTAT,0.264
24,ACAAACCG,-0.027
25,GAGCTACA,0.151

row,Sequence,binding signal [E-score]
1,AGTAATTC,0.273
2,ACAAATAT,0.337
3,ATATAGCC,0.135
4,ACACTACG,-0.0248
5,AATGTACT,0.296
6,AACTAGAA,0.363
7,CTATAATC,0.222
8,ACCTACAT,0.227
9,ACTACTTC,0.226
10,CAATAGTC,0.0177
11,GTAGTAAC,0.307
12,ACTATAGT,0.411
13,AAGCATGG,-0.183
14,AAGTTTCC,0.148
15,ATGCTATA,0.35
16,ATACTGAA,0.0579
17,AATCTGGA,-0.12
18,CAGCATGA,-0.0331
19,GGGTAATA,0.272
20,CTGCCTTC,-0.104
21,GAACTATC,0.261
22,AAATAGAT,0.343
23,CATAGTTC,0.168
24,AAATCTGT,0.141
25,CAATGTAA,-0.0287

row,Sequence,binding signal [E-score]
1,CCTGACCA,-0.111
2,GATAGCTA,0.367
3,AAGTACAA,0.349
4,CGACCAAC,-0.152
5,AATAAAAT,0.33
6,AAACTAAC,0.308
7,GCTAGTAA,0.286
8,AGCTAGAT,0.152
9,GTTAGTTA,0.325
10,AGACCTGC,-0.148
11,AGCTCGGG,-0.116
12,AACCGGTA,0.182
13,CGATTATA,0.261
14,AATGGTAG,0.441
15,TAGATAGA,0.345
16,GAAACTAA,0.313
17,GTTGAATA,0.173
18,ACTTTGGA,-0.0486
19,CAAACTAG,0.287
20,CCGGACCG,-0.0456
21,CCAGTAGA,0.176
22,AAATATAC,0.401
